Reference: PubChem BioAssay
Calls of active or inactive are those of the source. Unless noted, no rule for the calls is given here.

Tests used:
[1] = HepG2 liver cancer cell viability effects, profiling panel, resazurin fluorescence, 24 h, PK04 Diversity Set (AID 1172); conditions: higher = more signal
[2] = basal S. cerevisiae growth modulation, no modifier, primary screen, OD600, strain BY4716, 24 h, basal condition (AID 1173); conditions: OD600, 24 h, higher = more signal, called active from +8 up or from −8 down
[3] = MM1S myeloma cell viability, profiling panel, resazurin fluorescence, basal, 24 h, PK04 Diversity Set (AID 1174); conditions: higher = more signal, called active from +8 up or from −8 down;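 also: MM1S multiple myeloma cell line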
[4] = biological target: Dihydroorotate dehydrogenase (quinone), mitochondrial (Plasmodium falciparum (isolate 3D7)) (UniProt Q08210); assay: PfDHODH enzyme inhibitors, primary screen, biochemical, C-terminal His tag, absorbance 600 nm (AID 1175); conditions: DCIP absorbance 600 nm, higher = more signal, called active from +8 up or from −8 down;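 also: recombinant parasite enzyme with a five histidine tag at its C terminus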
[5] = P. aeruginosa biofilm formation inhibitors, primary screen, strain PAO1, LB-PBS medium, absorbance 600 nm (AID 1176); conditions: P. aeruginosa PAO1 growth/biofilm, A600, 12 h; higher = more signal
[6] = S. cerevisiae RM11-1a growth modifiers, primary screen, strain RM11-1a, OD600, basal, 24 h (AID 1177); conditions: OD600, 24 h, higher = more signal, called active from +8 up or from −8 down;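 also: cultures grown under basal conditions with no added stressor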
[7] = E. coli acrAB mutant growth effects, primary screen, E. coli filamentation inducers, strain DRC39, OD650, 24 h (AID 1178); conditions: higher = more signal, called active from +8 up or from −8 down;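 also: growth measured as culture turbidity by optical density at 650 nm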
[8] = E. coli acrAB mutant growth effects, primary screen, E. coli filamentation inducers, strain DRC39, OD650, 48 h (AID 1179);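 also: screen aims at cell division blockers that make cells filament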; conditions: E. coli DRC39 delta-acrAB growth, higher = more signal, called active from +8 up or from −8 down
[9] = RPMI8226 myeloma cell viability, profiling panel, resazurin fluorescence, basal, 24 h, PK04 Diversity Set (AID 1180); conditions: higher = more signal;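 also: RPMI8826 multiple myeloma cell line at 5000 cells per well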
[10] = biological target: E3 ubiquitin-protein ligase XIAP (Homo sapiens) (UniProt P98170); assay: XIAP binders, primary screen, biophysical, small-molecule microarray, fluorescence 635 nm (AID 1181); conditions: small-molecule microarray binding, higher = more signal;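 also: score merges 667 nm emission and signal to noise over triplicate slides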
[11] = system: XIP peptide (Xip251-270) binding; assay: small-molecule binders of XIP peptide, primary screen, biochemical, small-molecule microarray, fluorescence 635/667 nm, 0.1 µg/mL protein (AID 1182); conditions: fluorescent protein binding, 635 nm, higher = more signal, called active from +8 up or from −8 down
[12] = system: XIP peptide (Xip251-270); assay: small-molecule binders of XIP peptide, primary screen, biochemical, small-molecule microarray, fluorescence 635/667 nm, 0.5 µg/mL protein (AID 1183); conditions: small-molecule microarray binding, fluorescence 635 nm; higher = more signal
[13] = Plasmodium falciparum growth inhibition, primary screen, strain 3D7, DAPI fluorescence, 100 nL (AID 1184);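 also: parasites grown inside human red blood cells in medium with human serum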; conditions: P. falciparum 3D7 growth, 3 d, higher = more signal
[14] = biological target: Homeobox protein Hox-A13 (Mus musculus) (UniProt Q62424); assay: inhibitors of HoxA13-DNA binding, primary screen, biochemical, fluorescence polarization, labeled oligonucleotide (AID 1185); conditions: 15 min, higher = more signal, called active from +8 up or from −8 down
Chain of Homeobox protein Hox-A13 (Mus musculus) (Q62424 whole entry, looked up): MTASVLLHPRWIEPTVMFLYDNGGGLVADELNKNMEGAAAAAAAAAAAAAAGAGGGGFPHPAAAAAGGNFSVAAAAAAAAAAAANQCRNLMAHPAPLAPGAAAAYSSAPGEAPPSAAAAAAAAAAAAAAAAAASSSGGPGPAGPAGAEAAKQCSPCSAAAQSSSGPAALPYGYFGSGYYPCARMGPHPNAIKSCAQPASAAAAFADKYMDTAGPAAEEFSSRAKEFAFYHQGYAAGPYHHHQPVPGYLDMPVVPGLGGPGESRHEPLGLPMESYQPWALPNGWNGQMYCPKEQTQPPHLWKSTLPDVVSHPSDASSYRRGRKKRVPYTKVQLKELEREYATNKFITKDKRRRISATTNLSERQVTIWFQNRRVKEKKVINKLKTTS

Chain of E3 ubiquitin-protein ligase XIAP (Homo sapiens) (P98170 whole entry, looked up): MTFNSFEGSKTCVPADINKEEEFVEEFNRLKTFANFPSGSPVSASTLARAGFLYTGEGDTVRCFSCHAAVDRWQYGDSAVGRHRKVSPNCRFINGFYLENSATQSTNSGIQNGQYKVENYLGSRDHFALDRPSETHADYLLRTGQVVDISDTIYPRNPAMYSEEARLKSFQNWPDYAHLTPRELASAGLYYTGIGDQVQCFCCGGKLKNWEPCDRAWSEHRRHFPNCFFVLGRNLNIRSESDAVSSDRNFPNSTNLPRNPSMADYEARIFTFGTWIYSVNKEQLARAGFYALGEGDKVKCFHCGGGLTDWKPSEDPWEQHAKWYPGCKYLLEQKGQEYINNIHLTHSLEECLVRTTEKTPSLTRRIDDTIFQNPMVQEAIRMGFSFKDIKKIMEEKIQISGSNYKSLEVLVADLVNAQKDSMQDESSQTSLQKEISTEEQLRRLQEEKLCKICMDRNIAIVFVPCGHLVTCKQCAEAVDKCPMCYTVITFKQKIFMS
Chain of Dihydroorotate dehydrogenase (quinone), mitochondrial (Plasmodium falciparum (isolate 3D7)) (Q08210 whole entry, looked up): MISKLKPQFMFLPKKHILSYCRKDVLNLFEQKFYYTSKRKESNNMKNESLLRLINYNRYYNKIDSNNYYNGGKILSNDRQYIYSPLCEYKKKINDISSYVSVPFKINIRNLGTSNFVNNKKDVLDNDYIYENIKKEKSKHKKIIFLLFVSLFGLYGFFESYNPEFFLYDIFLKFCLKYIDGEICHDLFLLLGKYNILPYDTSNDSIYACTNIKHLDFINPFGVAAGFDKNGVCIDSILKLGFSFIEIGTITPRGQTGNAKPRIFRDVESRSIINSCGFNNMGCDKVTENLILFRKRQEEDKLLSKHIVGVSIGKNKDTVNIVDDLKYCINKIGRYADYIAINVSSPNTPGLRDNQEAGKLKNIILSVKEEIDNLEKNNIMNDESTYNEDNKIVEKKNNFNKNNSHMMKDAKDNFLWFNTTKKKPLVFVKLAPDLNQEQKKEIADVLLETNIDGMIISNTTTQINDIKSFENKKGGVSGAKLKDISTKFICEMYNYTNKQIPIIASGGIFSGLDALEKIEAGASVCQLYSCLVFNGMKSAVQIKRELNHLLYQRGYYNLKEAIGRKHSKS

Structure (SMILES)	z-score [1]	z-score [2]	z-score [3]	composite z-score [4]	z-score [5]	z-score [6]	z-score [7]	z-score [8]	z-score [9]	composite z-score [10]	composite z-score [11]	composite z-score [12]	z-score [13]	z-score [14]
COc1ccc(COC(=O)NN=C2C[C@@H](O)[C@@H](O)[C@@H]3[C@@H]4C(=O)N(C[C@@H]5CCCO5)C(=O)[C@@H]4CC[C@@H]23)cc1	-0.407	0.443 (inactive)	0.075 (inactive)	-0.367 (inactive)	0.328 (inactive)	0.513 (inactive)	1.02 (inactive)	1.11 (inactive)	0.115	-0.0559	-0.155 (inactive)	0.744	-0.0701	0.903 (inactive)
CCN1C(=O)[C@H]2[C@H]3[C@H](O)[C@H](O)CC(=NOC[C@@H](O)[C@H]4O[C@@H]5OC(C)(C)O[C@@H]5[C@H]4O)[C@@H]3CC[C@H]2C1=O	-1.27	-0.569 (inactive)	-2.69 (inactive)	-0.898 (inactive)	-0.795 (inactive)	-0.0223 (inactive)	0.74 (inactive)	0.144 (inactive)	-0.767	0.0126	-0.0371 (inactive)	0.33	0.663	0.303 (inactive)
O=C1C2=CC[C@H]3C(=O)N(Cc4ccccc4)C(=O)[C@H]3[C@H]2[C@H](O)[C@@H]2O[C@H]12	0.35	-2.16 (inactive)	-5.73 (inactive)	-1.59 (inactive)	0.0821 (inactive)	-1.22 (inactive)	-0.416 (inactive)	-0.425 (inactive)	-3.38	0.0006	0.409 (inactive)	-0.194	-0.116	-5.55 (inactive)
O=C1CCCC=C1C(O)c1ccc([N+](=O)[O-])cc1 (stereo not given)	-0.426	-0.851 (inactive)	-0.57 (inactive)	-0.42 (inactive)	-0.47 (inactive)	-0.66 (inactive)	0.47 (inactive)	0.4 (inactive)	-0.865	-0.0019	-0.542 (inactive)	0.852	0.938	0.164 (inactive)
CC(C)=CCCC(C)=CCON=C1C[C@@H](O)[C@@H](O)[C@@H]2[C@@H]3C(=O)N(c4cccc(Oc5ccccc5)c4)C(=O)[C@@H]3CC[C@H]12	1.05	0.681 (inactive)	0.674 (inactive)	-0.141 (inactive)	-0.0849 (inactive)	0.668 (inactive)	0.599 (inactive)	0.15 (inactive)	0.157	-0.102	0.827 (inactive)	-0.256	0.395	-0.963 (inactive)
COC(=O)[C@@H]1CC[C@H](C)[C@@H](c2ccc(C)cc2)N1C(=O)c1ccc(C=NO[C@@H](C)c2cc(-c3c(C)cc(C)cc3C)no2)cc1	-0.726	1.36 (inactive)	-0.321 (inactive)	0.502 (inactive)	-0.925 (inactive)	0.378 (inactive)	0.218 (inactive)	1.04 (inactive)	0.0524	-0.238	-0.274 (inactive)	0.511	-0.225	0.492 (inactive)
COc1cccc([C@H]2Oc3ccc(OC)cc3C(=NOCC[C@@H]3C=C[C@H](OC(C)=O)[C@@H](COC(C)=O)O3)[C@@H]2O)c1	-0.76	0.813 (inactive)	-0.698 (inactive)	0.472 (inactive)	0.0767 (inactive)	0.614 (inactive)	0.688 (inactive)	-0.53 (inactive)	-0.583	0.0123	0.451 (inactive)	0.206	0.956	-5.39 (inactive)
C#CCCCON=C1C[C@@H](O)[C@@H](O)[C@@H]2[C@@H]3C(=O)N(C4CCCCC4)C(=O)[C@@H]3CC[C@@H]12	-0.673	-3.17 (inactive)	-0.0738 (inactive)	-1.65 (inactive)	0.164 (inactive)	-1.88 (inactive)	0.587 (inactive)	0.311 (inactive)	0.321	-0.392	0.481 (inactive)	0.0169	0.204	-4.64 (inactive)
C[C@H]1CC[C@@H](C(=O)O)N[C@@H]1c1cccc(N2CCCC2=O)c1	0.672	-0.281 (inactive)	-0.0691 (inactive)	0.552 (inactive)	-0.163 (inactive)	0.765 (inactive)	0.968 (inactive)	0.215 (inactive)	-0.652	0.0909	0.641 (inactive)	-0.397	0.752	-0.0351 (inactive)
CCO[C@H](c1cc(OC)cc([N+](=O)[O-])c1OC)[C@H](C)[C@@H](OC)[C@H](C)C=CCC(=O)OC	-0.467	-0.435 (inactive)	0.149 (inactive)	0.189 (inactive)	-0.303 (inactive)	-0.147 (inactive)	-0.508 (inactive)	-0.17 (inactive)	0.0951	0.1	0.72 (inactive)	0.0025	-0.119	-0.256 (inactive)
